Experiments:
Assay in all cases: PBM binding z-score (relative to random genomic background probes); higher = stronger binding; sequences stand for … in GC…GCGATTGACAGCGTAGAATGAAGG
[1] = system: FXR:RXRa (NR concentration 270 nM, RXRa partner concentration 90 nM)
Summary of the method: (§1)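 Binding z-scores take random background probes as their reference. They come from custom Agilent 4×180K protein-binding microarrays incubated 1 h with ligand-free nuclear receptor dimers, with antibodies against each partner (one per run) detecting binding. Scanned fluorescence was regression-normalized.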

[2] = system: LXRa:RXRa (NR concentration 270 nM, RXRa partner concentration 90 nM)
Summary of the method: as §1

[3] = system: LXRa homodimer (NR concentration 270 nM)
Summary of the method: as §1

[4] = system: LXRb:RXRa (NR concentration 270 nM, RXRa partner concentration 90 nM)
Summary of the method: as §1

[5] = system: LXRb homodimer (NR concentration 270 nM)
Summary of the method: as §1

[6] = system: PPARa:RXRa (NR concentration 270 nM, RXRa partner concentration 90 nM)
Summary of the method: as §1

[7] = system: PPARg:RXRa (NR concentration 180 nM, RXRa partner concentration 90 nM)
Summary of the method: as §1

[8] = system: PPARg:RXRa 270nM:90nM, anti-RXR (NR concentration 270 nM, RXRa partner concentration 90 nM)
Summary of the method: as §1

[9] = system: PPARg:RXRa 30nM:10nM, anti-RXR (NR concentration 30 nM, RXRa partner concentration 10 nM)
Summary of the method: as §1

[10] = system: PPARg:RXRa 90nM:30nM, anti-RXR (NR concentration 90 nM, RXRa partner concentration 30 nM)
Summary of the method: as §1

[11] = system: PPARg:RXRa DBDmut IVT, anti-RXR (DBD mutation: RXRa K156A/R161A, NR concentration 270 nM, RXRa partner concentration 90 nM)
Summary of the method: as §1

[12] = system: PPARg:RXRa IVT, anti-PPARg (NR concentration 270 nM, RXRa partner concentration 90 nM)
Summary of the method: as §1

[13] = system: PPARg DBDmut:RXRa IVT, anti-PPARg (DBD mutation: PPARg1 K132A/R137A, NR concentration 270 nM, RXRa partner concentration 90 nM)
Summary of the method: as §1

[14] = system: PPARg DBDmut IVT, anti-PPARg (DBD mutation: PPARg1 K132A/R137A, NR concentration 270 nM)
Summary of the method: as §1

[15] = system: PPARg homodimer (NR concentration 180 nM)
Summary of the method: as §1

[16] = system: PXR:RXRa (NR concentration 270 nM, RXRa partner concentration 90 nM)
Summary of the method: as §1

[17] = system: PXR homodimer (NR concentration 270 nM)
Summary of the method: as §1

[18] = system: RARa:RXR (NR concentration 270 nM, RXRa partner concentration 90 nM)
Summary of the method: as §1

[19] = system: RARa homodimer (NR concentration 270 nM)
Summary of the method: as §1

[20] = system: RARb:RXRa (NR concentration 270 nM, RXRa partner concentration 90 nM)
Summary of the method: as §1

Sequence	PBM binding z-score [1]	PBM binding z-score [2]	PBM binding z-score [3]	PBM binding z-score [4]	PBM binding z-score [5]	PBM binding z-score [6]	PBM binding z-score [7]	PBM binding z-score [8]	PBM binding z-score [9]	PBM binding z-score [10]	PBM binding z-score [11]	PBM binding z-score [12]	PBM binding z-score [13]	PBM binding z-score [14]	PBM binding z-score [15]	PBM binding z-score [16]	PBM binding z-score [17]	PBM binding z-score [18]	PBM binding z-score [19]	PBM binding z-score [20]
AGAATGAGGTTATACGTAGATCCGGGAAGAAAGT	1.84	1.4	-0.0656	1.27	-0.0516	3.09	1.65	2.1	0.93	1.68	3.81	2.11	0.942	0.253	0.53	0.73	0.508	1.02	0.0175	1.27
TTACCAAGGTGAGCTGAGGTCGTTGTTCCAACTC	1.49	1.3	-0.412	0.784	-1.32	1.75	-0.301	1.01	-0.393	0.445	1.27	2.01	-0.911	-0.688	-0.161	5	0.345	2.16	-0.978	1.79
ATCGAGAGGTCGACGAGGTGAGTATACACCGTTT	3	2.28	-0.165	1.65	-0.204	3.36	1.95	2.03	0.529	1.52	0.355	1.71	-0.00601	0.563	0.663	2.43	0.615	2.84	-0.215	2.8
TATACAGGGTAAAAGGCCAGAGTACGAATGTCGA	0.526	0.732	0.094	0.483	0.559	2.02	3.63	4.11	2.26	3.82	1.68	2.88	1.57	1.04	1.27	0.286	0.409	0.32	0.622	1.85
CAAACTAGGTCAAAGGTCAAATTCGAGCCAACCA	8.57	7.2	6.34	7.43	4	7.66	14.1	11.5	12.7	14	8.73	9.36	7.2	6.6	8.4	7.16	1.57	8.86	3.32	5.62
CGTCCAAGGTCAAAGGTCAGTGAAGAGATGACGG	8.56	7.07	3.31	6.61	1.67	7.33	10.8	8.93	8.26	9.54	4.23	5.97	1.75	2.79	4.7	7.11	1.9	8.77	2.78	6.02
ATCTCTAGGTAACAAGTTCATTGAAAGAGAGGAC	1.22	1.89	1.5	1.8	1.27	2.75	2.82	3.03	1.55	2.63	3.39	3.28	1.38	1.78	1.57	3.71	5.1	2.06	1.52	1.89
GCTTACGGGTCAAAGGTTCTAGCATGAATAGAAT	6.11	4.09	-0.0816	4.09	-0.186	5.91	8.84	7.78	7.78	8.24	5.13	5.05	0.842	0.712	1.45	4	0.0267	5.93	0.382	3.82
TCGAGTAGGTTACCAATGGGGCCTTCAGCTTTCT	-0.184	0.128	-0.933	-0.0136	-1.01	0.918	-0.264	0.957	0.922	0.958	3.36	2.22	-0.652	-1.23	-0.653	-0.289	-1.01	0.0831	-1.27	0.653
AGAACGAGGGCACGCTGAGTTGATAGCGGAGTAG	1.07	0.591	-0.337	0.0446	-0.975	1.83	1.78	1.71	-0.0619	0.703	4.05	3.75	0.375	0.0426	0.25	1.35	0.0475	0.611	0.00108	2.42
AGAATGAGGTTATAGGTAGATCAGGGAAGAAAGT	2.06	2.1	0.425	1.89	0.41	3.67	4.23	4.73	3.33	4.47	2.86	2.76	1.2	1.03	1.63	1.52	1.49	1.93	1.46	1.72
GCAGACAGGTGAAACGCAGGTAACTAAGGGTGGC	-0.237	0.0308	-0.755	-0.289	-0.873	0.88	0.651	-0.421	-0.539	-0.453	0.562	0.741	-0.406	-0.735	-0.84	-0.388	-0.493	0.156	-0.657	0.531
CAACCTAGGTCAGGGCCAGTATAGGAGGAACGTT	2.3	1.36	-0.178	0.897	-0.856	2.5	1.79	1.74	0.0391	0.938	2.7	3.26	0.0736	0.168	1.57	0.478	-0.518	1.45	0.172	3.51
GCTGCTAGGTAAACTGATGGTCAGCTAAAGCTCG	-0.373	-0.492	-0.956	-0.723	-0.701	-0.566	-0.301	-0.644	-0.739	-0.98	0.994	0.0303	-1.25	-0.794	-1.08	-0.636	-0.67	-0.68	-1.2	-0.155
TCTATTAGTTGAAGGGCAACCCACGAGTCCGTTT	0.7	1.04	0.728	1.18	0.631	1.08	0.343	2.04	3.83	2.89	2.65	0.706	0.623	0.929	1.43	1.02	1.09	0.823	1.21	1.65
TCGCCTAGGTCATTGGGCCAGTATAGTACGCATC	4.27	2.83	0.548	2.4	-0.239	3.61	3.1	3.57	2.21	2.73	3.09	3.38	-0.283	-0.432	1.52	1.74	0.00603	2.24	-0.44	3.66
CAAACTAGGTCTCCGGAAGGTCAAAGTCCGCATG	2.65	3.15	2.79	3.25	0.445	3.75	2.85	3.29	0.811	2.34	5.21	4.82	0.561	0.489	2.44	3.68	1.14	3.9	0.122	3.23
GCTAGTTGGGCAGTAAAAGGTCACACACCGGTCG	3.19	4.3	4.34	3.64	0.418	4.28	2.12	3.8	1.65	3.19	0.484	2.09	-0.128	-0.41	4.82	5.1	1.13	6.26	2.32	4.16
ATCTCTAGGAAAAGTTCAGTGAAAGATCGATAGA	0.71	1.22	0.761	0.737	0.622	0.611	0.521	1.56	0.619	1.36	-0.273	0.00412	1.12	0.44	0.701	1.43	1.46	0.476	1.52	2.17
TCATATAGGTAAAAGCTAGGTGAAAGTCCGATCT	0.543	0.688	-0.0379	0.557	-0.187	1.69	1	2.74	4	3.37	3.84	2.83	1.06	1.08	0.659	0.255	0.0441	1.01	0.436	0.407
ACTAGCAGGCCAAGTTTGGGTCTCTCAAACAAAG	-0.742	-0.825	-0.773	-0.616	-0.908	-0.417	-0.897	-0.524	-1.1	-0.853	0.491	0.0697	-1.53	-0.788	-1.17	-0.733	-0.734	-0.606	-1.44	0.382
ATATGTAGGTTACATCCGGGCCATTCAGGCTATG	0.546	2.67	0.422	1.05	0.287	3.13	5.08	4.09	1.51	3.05	7.19	7.09	3.74	3.02	0.583	0.633	0.119	0.816	0.221	1.15
TGTGAAAGTTCAAAGGTAACGTAAGTATCCACAC	6.55	5.73	4.61	4.36	2.11	5.49	6.77	6.84	4.1	6.25	-0.131	3.37	1.69	1.46	2.73	5.64	4.19	6.09	1.81	4.74
ATCGAAAGGTCGTAAGGTGAGTATACAGAAAGGC	4.53	3.79	0.462	2.98	0.6	4.62	3.45	3.46	1.6	2.5	0.287	2.13	1.43	1.06	2.31	2.96	0.735	4.21	0.848	3.72
CCTAGCAGGCCAATCTGGGTCACTCACGGCTTGA	0.571	1.17	-0.195	0.493	-0.78	2.81	1.85	1.92	-0.256	1.18	4.16	4.93	-0.714	-0.428	0.645	0.777	-0.161	1.18	-0.509	1.56
CGTCCAAGGTCAGCAGCTCAGTGAAAGCGACGTG	5.06	3.06	-0.124	2.14	-0.454	4	1.68	2.61	0.139	1.47	2.5	2.27	-0.354	-0.261	1.96	2.16	-0.1	2.83	0.297	4.83
CCTTACGGGTCACTGAAAGGTTATAGCATTTGGA	5.83	4.87	0.976	4.17	0.221	5.59	5.13	5.03	2.12	3.38	2.95	4.1	1	1.09	3.7	5.03	0.223	6.33	0.617	4.51
TCTATTAGTTGAAGGGCAAGCGACGAGTCCGTTT	0.609	1.02	0.0576	0.863	0.193	1.04	0.0198	2.29	3.57	2.98	2.2	0.635	0.42	0.671	0.728	0.841	0.859	0.478	0.687	1.53
